Screening results from PubChem BioAssay.
JMJD2A Tudor = qHTS Assay for Inhibitors of JMJD2A-Tudor Domain | AlphaScreen JMJD2A-Tudor / H3K4me3 peptide binding | Potency, µM (top dose mostly 114 µM), without a hit: at the top dose activity change, negative = inhibition, most hits filed as inhibitors | AID 504339, 2011 | Lysine-specific demethylase 4A (Homo sapiens), O75164 | actives 4.4% (n = 390,000); note: % is set by controls: 0 for no effect and ±100 for the full control effect; nearly all actives have a fitted effect of over 50% in size
BAZ2B block = qHTS Assay for Inhibitors of BAZ2B | actives 4.4% (n = 360,000) | AID 504333, 2011 | Potency, µM (top dose mostly 114 µM), for inactives: top-dose activity change, negative = inhibition, hits mostly inhibitors | AlphaScreen BAZ2B-H3K14Ac peptide displacement; note: % is set by controls: 0 for no effect and ±100 for the full control effect; nearly all actives have a fitted effect of over 60% in size
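BAZ2B (50 nM) with biotin-H3(5-23)K14Ac peptide (50 nM) in PBS pH 7.4, 0.01% Tween-20, preformed 30 min, then compound 30 min at room temperature; top concentration 110uM. AlphaScreen streptavidin donor/nickel chelate acceptor beads (10 ug/mL final), 20 min dark, signal read.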
HP1b chromo inh = HTS for Inhibitors of HP1-beta Chromodomain Interactions with Methylated Histone Tails | Chromobox protein homolog 1 (Homo sapiens), P83916 | AlphaScreen HP1-beta / biotin-H3K9me3 peptide binding | Potency, µM (series often up to 114 µM), for inactives: at the top dose activity change, negative = inhibition, actives largely listed as inhibitors | actives 0.56% (n = 390,000); note: nearly all actives have a fitted effect of over 70% in size
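AlphaScreen: HP1-beta (50 nM) preformed 30 min with biotin-H3(1-18)K9me3 peptide (50 nM) in PBS pH 7.4, 0.01% Tween-20. Compound added for 30 min at RT, then streptavidin donor/nickel chelate acceptor beads (10 ug/mL) for 30 min.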
G9a inh = qHTS Assay for Inhibitors of Histone Lysine Methyltransferase G9a; Histone-lysine N-methyltransferase EHMT2 (Homo sapiens), Q96KQ7; G9a H3K9 monomethylation, AlphaScreen, 2 h; Potency, µM (doses to about 102 µM), for inactives: at the top dose activity, negative = inhibition, actives largely listed as inhibitors; actives 8.8% (n = 350,000); note: % is set by controls: 0 for no effect and ±100 for the full control effect; nearly all actives have a fitted effect of over 75% in size
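AlphaScreen detection with an anti-monomethyl H3K9 antibody quantified product after a 2 h room-temperature reaction containing 500 nM biotinylated H3K9 peptide, 20 µM SAM and 20 nM enzyme, which had been preincubated 15 min with compound.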
L3MBTL1 inh = qHTS Assay for the Inhibitors of L3MBTL1 | Lethal(3)malignant brain tumor-like protein 1 (Homo sapiens), Q9Y468 | AlphaScreen L3MBTL1–H3K9me1 peptide binding | Potency, µM (series often up to 57.1 µM), without a hit: at the top dose activity, negative = inhibition, hits mostly inhibitors | actives 0.66% (n = 230,000) | AID 485360, 2010; note: % is set by controls: 0 for no effect and ±100 for the full control effect; nearly all actives have a fitted effect of over 60% in size
Target sequence (Q9Y468 whole entry, looked up): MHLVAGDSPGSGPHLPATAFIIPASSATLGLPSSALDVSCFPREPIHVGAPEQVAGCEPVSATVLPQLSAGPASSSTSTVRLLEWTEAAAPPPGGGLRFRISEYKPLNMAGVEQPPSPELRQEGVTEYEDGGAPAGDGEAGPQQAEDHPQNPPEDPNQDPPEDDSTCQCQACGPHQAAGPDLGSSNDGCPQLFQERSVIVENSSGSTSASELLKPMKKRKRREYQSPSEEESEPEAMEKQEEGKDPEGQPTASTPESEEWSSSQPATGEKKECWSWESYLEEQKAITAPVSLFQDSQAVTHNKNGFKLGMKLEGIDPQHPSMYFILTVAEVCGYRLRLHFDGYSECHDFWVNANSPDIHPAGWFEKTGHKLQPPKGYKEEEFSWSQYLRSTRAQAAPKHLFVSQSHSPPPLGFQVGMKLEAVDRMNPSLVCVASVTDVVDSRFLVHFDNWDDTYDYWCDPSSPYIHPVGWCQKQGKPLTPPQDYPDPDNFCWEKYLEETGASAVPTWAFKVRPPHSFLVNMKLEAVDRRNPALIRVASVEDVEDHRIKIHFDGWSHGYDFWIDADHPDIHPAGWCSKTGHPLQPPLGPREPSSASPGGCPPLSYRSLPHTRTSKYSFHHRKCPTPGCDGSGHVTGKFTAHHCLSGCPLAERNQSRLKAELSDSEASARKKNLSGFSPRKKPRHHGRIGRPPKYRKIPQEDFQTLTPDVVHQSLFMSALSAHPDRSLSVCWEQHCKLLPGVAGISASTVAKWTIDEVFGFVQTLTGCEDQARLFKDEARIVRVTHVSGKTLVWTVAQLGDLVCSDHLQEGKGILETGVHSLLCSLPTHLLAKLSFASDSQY
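First, the protein-peptide complex forms for 30 min at room temperature (L3MBTL1 50 nM, biotinylated H3K9me1 peptide 75 nM). Next, compounds are pin-transferred and incubated 30 min. Finally, AlphaScreen beads are added and read after 30 min.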
The depositor's hits bear a star; ! = repeats disagree; [ ] = another dose, or the depositor's remark. Shown are actives, neighbours in structure and some others; about 11% of the full set was active somewhere. Calls come from the whole dose curve; as a rule, active = well fitted inhibition curve with a large enough effect; inconclusive = small, poorly fitted or top-dose-only effect; inactive = no such curve, though single readings can be large or run the other way. Potency is the fitted concentration of half-maximal effect.

Screening Cc1ccc(-c2nc(CS(=O)CC(=O)NC3CCCCC3)c(C)o2)cc1 (stereo unspecified) returned JMJD2A Tudor -3.4%, BAZ2B block -19.5%, HP1b chromo inh 43.1% and G9a inh inconclusive.
CC1CCN(C(=O)CSc2nncn2-c2ccccn2)CC1 was read as JMJD2A Tudor 1.1%, BAZ2B block 9.3%, HP1b chromo inh -18.9%, G9a inh 7.08µM* and L3MBTL1 inh 3.4%.
For Cc1ccc(S(=O)(=O)c2nc(Cc3ccccc3)oc2N2CCOCC2)cc1 the results were JMJD2A Tudor inconclusive, BAZ2B block -2.5%, HP1b chromo inh 1.9%[57 µM], G9a inh 2.24µM* and L3MBTL1 inh 3.4%.
CCc1nc(Nc2ccccc2)c2oc3ccccc3c2n1 was read as JMJD2A Tudor 2.1%, BAZ2B block -7.5%, HP1b chromo inh 44.8%, G9a inh -23.0%[59 µM] and L3MBTL1 inh 8.0%.
For CCOC(=O)c1c(NC(=O)COc2ccc(Cl)cc2Cl)sc2c1CCCCC2 the results were JMJD2A Tudor 3.6%, BAZ2B block 2.4%, HP1b chromo inh 43.0% and G9a inh 8.6%[59 µM].
CN(/N=C/c1ccc(-c2ccc([N+](=O)[O-])cc2)o1)c1ccccc1 was read as JMJD2A Tudor 25.1µM*, BAZ2B block -36.0%, HP1b chromo inh inconclusive, G9a inh -5.0% and L3MBTL1 inh -12.2%.
Screening Cn1c(=O)c(C(=O)CN2CCN(Cc3ccc4c(c3)OCO4)CC2)c(N)n(Cc2ccccc2)c1=O returned JMJD2A Tudor -15.6%, BAZ2B block -14.7%, HP1b chromo inh 21.2%, G9a inh 3.6% and L3MBTL1 inh -4.3%.
`COc1cc(/C=C(\C#N)C(=O)c2ccc(O)c(O)c2)cc(I)c1O` gave JMJD2A Tudor 8.91µM*, BAZ2B block 39.8µM*, HP1b chromo inh 8.91µM*, G9a inh 2.24µM* and L3MBTL1 inh 0.316µM*.
CCOc1ccc(N(CC(=O)Nc2ccccc2CC)S(=O)(=O)c2c(C)noc2C)cc1 was read as JMJD2A Tudor -15.3%, HP1b chromo inh -0.3% and G9a inh 3.5%[59 µM].
For COc1cc(OC)c(OC)cc1CN1CCN(S(=O)(=O)c2ccc(NC(C)=O)cc2)CC1 the results were JMJD2A Tudor 1µM*, BAZ2B block 50.1µM*, HP1b chromo inh inconclusive and L3MBTL1 inh 5.0%.
`CCC(c1nnnn1CCOC)N1CCN(c2nc3ccccc3s2)CC1` (stereo unspecified) gave JMJD2A Tudor -5.7%, BAZ2B block -15.9%, HP1b chromo inh 35.7%, G9a inh inconclusive and L3MBTL1 inh 7.9%.
Screening O=C(NCCCn1ccnc1)Nc1cccc(Cl)c1 returned JMJD2A Tudor 44.7µM*, BAZ2B block 25.1µM*, HP1b chromo inh 31.8%, G9a inh -2.4%[59 µM] and L3MBTL1 inh inconclusive.
`N#Cc1c(-c2cccnc2)cc(-c2ccccc2)nc1N` gave JMJD2A Tudor 15.9%, BAZ2B block 0.6%, HP1b chromo inh 57.6% and L3MBTL1 inh 16.3%.
Screening CCN(CC)C1=N/C(=C\c2ccco2)C(=O)N1c1ccccc1 returned JMJD2A Tudor -21.2%, BAZ2B block inconclusive, HP1b chromo inh 0.7%, G9a inh 28.2µM* and L3MBTL1 inh -13.4%.
Screening COc1ccc(/C=C/C(=O)Nc2ccc(-n3nncc3-c3ccc(OC)c(OC)c3)cc2)cc1OC returned JMJD2A Tudor -11.3%, BAZ2B block -3.4%, HP1b chromo inh 22.0%, G9a inh 50.1µM* and L3MBTL1 inh -6.5%.
`Clc1ccc(Nc2nc(C3CC3)cs2)cc1` gave JMJD2A Tudor -33.8%, BAZ2B block -5.5%, HP1b chromo inh 28.8% and G9a inh 39.8µM*.
Screening Cc1ccnc(N=O)c1 returned JMJD2A Tudor 20µM*, HP1b chromo inh inconclusive and L3MBTL1 inh 4.3%.
N#Cc1nc(-c2ccc(OCc3ccc(Cl)cc3)cc2)oc1N1CCCC1 was read as JMJD2A Tudor 0.8%[57.1 µM] and HP1b chromo inh 22.2%[57 µM].
For CC1CCc2c(sc(NC(=O)c3cc(-c4cccc(Cl)c4)on3)c2C(N)=O)C1 (stereo unspecified) the results were JMJD2A Tudor -9.9%, BAZ2B block -2.8%, HP1b chromo inh 53.0% and G9a inh -25.0%[59 µM].
`O=C(O)CCc1ccc(-c2ccc(Cl)cc2)n1-c1cccc(C(F)(F)F)c1` gave JMJD2A Tudor inconclusive, BAZ2B block 35.5µM*, HP1b chromo inh -22.0% and G9a inh 15.8µM*.
Screening CCCCCOC(=O)CSc1n[nH]c(=O)[nH]c1=O returned JMJD2A Tudor 12.7%, BAZ2B block -8.7%, HP1b chromo inh 16.2% and G9a inh 10.8%[12.7 µM].
Screening N#Cc1ccc(NS(=O)(=O)c2ccc3c(c2)CCC(=O)N3)cc1 returned JMJD2A Tudor 79.4µM*.
Screening COc1ccc(-c2nc3cccc(C)n3c2Nc2ccc(C)cc2)cc1 returned JMJD2A Tudor 39.8µM* and HP1b chromo inh -21.3%.
`CC(C)NC(=O)c1ccc(COc2ccc(C(C)(C)C)cc2)o1` gave JMJD2A Tudor 1.5%, BAZ2B block -2.9%, HP1b chromo inh 35.2% and G9a inh 25.9%.
For CC(C)c1cccc(C(C)C)c1NC(=O)CNCC(O)c1ccccc1 (stereo unspecified) the results were JMJD2A Tudor 56.2µM*, BAZ2B block 50.1µM*, HP1b chromo inh -32.3% and G9a inh 9.6%.
`CCOc1ccccc1CNC(=O)c1ccc(Cn2c(SCc3ccccc3)nc3cccnc32)cc1` gave JMJD2A Tudor -24.0%, BAZ2B block -3.2%, HP1b chromo inh 17.6% and G9a inh -4.3%[59 µM].
`C=CCOc1cccc(C2C(C(=O)c3ccc(C)o3)=C(O)C(=O)N2c2nccs2)c1` (stereo unspecified) gave JMJD2A Tudor inconclusive, BAZ2B block inconclusive, HP1b chromo inh 10.0%, G9a inh 31.6µM* and L3MBTL1 inh -28.4%.
